# PI5P4Ka inh – PI5P4K alpha (human) kinase inhibition; hit rate 1.2% among 330,000; PI5P4Kalpha enzyme, ADP-Glo luminescence, 60 min; hits give low values; max response, %; P48426; active = max response of -50% or lower; inconclusive = between -30% and -50%; inactive = -30% or higher; also: value at the top dose of about 77 µM
#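 ADP-Glo luminescence end-point after a 60 min room-temperature kinase reaction. PI5P4Kalpha and substrate in HEPES pH 7.4 buffer with EGTA, 0.1% CHAPS and 5% DMSO; ATP at 5 microM final.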
# Pol iota inh – inhibitors of human DNA polymerase iota; Q9UNA4; Pol iota fluorescent replication assay, 10 min; Potency, µM (doses to about 115 µM), actives largely listed as inhibitors; hit rate 1% among 390,000; AID 588590
#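 Fluorescent replication assay read twice, at 0 min and 10 min after adding 50 nM (final) substrate. Enzyme (10 nM) and compounds were first incubated 15 min at room temperature; enzyme-free buffer wells were negative controls.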
# Pol kappa inh-1 – DNA polymerase kappa (human) inhibition | Q9UBT6 | purified Pol kappa, fluorescent DNA synthesis assay, 10 min | Potency, µM (top dose mostly 107 µM), usual class: inhibitors | hit rate 0.53% among 400,000 | AID 588579
#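 Readout: fluorescence, taken kinetically at 0 and 10 min. Conditions: 10 nM Pol kappa, 15 min RT compound preincubation, 50 nM substrate final. Controls: enzyme-free buffer wells.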
# WRN helicase inh – blocks human WRN helicase; Q14191; WRN helicase unwinding, fluorescent forked duplex, kinetic; Potency, µM (titrated, usually from 114 µM), usual class: inhibitors; hit rate 0.46% among 360,000; also: nearly all actives have a fitted effect of over 55% in size
#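 Primary qHTS, 1536-well format. 20 nM WRN + compound, 15 min RT; start with 100 nM forked fluorophore/quencher duplex, 2 mM ATP (final); kinetic read ex 525/em 598 nm.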
# Pol beta inh – inhibitors of human DNA polymerase beta | P06746 | Pol beta primer extension/strand displacement, fluorescence kinetic | Potency, µM (series often up to 114 µM), usual class: inhibitors | hit rate 1.3% among 340,000 | AID 485314
#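 Reaction started by 50 nM substrate onto compound-treated Pol beta (10 nM, 15 min preincubation, room temperature); plates read at 0 min and 10 min. Normalized concentration-effect data fitted by four-parameter Hill equation.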
# Pol eta inh-1 – blocks human DNA polymerase eta activity. hit rate 1.2% among 390,000. Potency, µM (highest dose often 114 µM), hits mostly inhibitors. recombinant Pol eta, fluorescent DNA replication assay
# Target sequence (Q9Y253 whole entry, looked up): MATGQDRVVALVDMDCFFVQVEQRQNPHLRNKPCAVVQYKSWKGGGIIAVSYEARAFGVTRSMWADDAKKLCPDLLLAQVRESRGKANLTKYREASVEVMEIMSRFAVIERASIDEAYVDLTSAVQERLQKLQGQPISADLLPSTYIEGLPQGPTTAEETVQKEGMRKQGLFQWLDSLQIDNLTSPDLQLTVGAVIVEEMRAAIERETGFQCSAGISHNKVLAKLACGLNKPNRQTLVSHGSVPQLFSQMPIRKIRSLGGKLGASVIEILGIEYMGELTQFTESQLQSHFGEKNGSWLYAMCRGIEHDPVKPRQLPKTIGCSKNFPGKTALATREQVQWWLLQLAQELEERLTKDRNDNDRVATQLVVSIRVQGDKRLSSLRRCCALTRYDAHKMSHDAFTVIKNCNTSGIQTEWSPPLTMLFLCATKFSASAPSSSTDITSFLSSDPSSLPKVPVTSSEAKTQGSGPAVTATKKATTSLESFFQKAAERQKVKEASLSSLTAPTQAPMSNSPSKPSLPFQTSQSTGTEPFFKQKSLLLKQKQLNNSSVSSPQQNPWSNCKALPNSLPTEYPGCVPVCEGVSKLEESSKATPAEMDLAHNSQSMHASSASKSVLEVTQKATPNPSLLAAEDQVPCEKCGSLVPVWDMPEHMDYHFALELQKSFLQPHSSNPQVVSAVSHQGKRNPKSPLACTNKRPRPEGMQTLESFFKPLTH
#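 Fluorescent replication assay: 50 nM final substrate added after a 15 min room-temperature compound preincubation with 10 nM enzyme. Signal taken at 0 min and again at 10 min.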
# GALK confirm – confirmation of human galactokinase (GALK) inhibitors; shares compounds with Pol eta inh-1; Potency, µM (highest dose often 115 µM), hits mostly inhibitors; purified GALK, Kinase-Glo ATP depletion luminescence; hit rate 70% among 150
# GALK redox cs – generates H2O2 by redox cycling, flagging GALK artifacts | shares compounds with Pol eta inh-1 | hit rate 40% among 150 | Potency, µM (doses to about 115 µM), most hits filed as inhibitors | Phenol red-HRP H2O2 redox cycling, absorbance 600 nm
# HEK293 viability – HEK-293 cytotoxicity, GALK inhibitor secondary; shares compounds with Pol eta inh-1; HEK-293 viability, ATP luminescence (CellTiter-Glo), 24/48 h; Potency, µM (series often up to 46.1 µM), most hits filed as inhibitors; hit rate 10% among 170; AID 2547
# Pol kappa inh-2 – confirmation of human DNA polymerase kappa inhibitors. shares compounds with Pol eta inh-1. purified Pol-kappa, fluorescent strand-displacement substrate. Potency, µM, most hits filed as inhibitors. hit rate 76% among 920. AID 720501
# Pol eta inh-2 – confirmation of human DNA polymerase eta inhibitors; shares compounds with Pol eta inh-1; Pol eta primer extension, TAMRA/BHQ fluorescence, 10 min; Potency, µM, most hits filed as inhibitors; hit rate 64% among 2,600
# Hits are given with their value; - = inactive; ? = inconclusive; . = no result shown; [ ] = dose if it differs, or a comment. Compounds with a hit are over-represented: about 2.8% of the library has one in this group of screens. Unless noted, calls follow the shape of the dose curve; as a rule, active = well fitted curve in the direction sought with a large enough effect; inconclusive = small, poorly fitted or top-dose-only effect, or another doubt; inactive = no such curve, though single readings can be large; an effect the other way counts as inactive or inconclusive.
SMILES,PI5P4Ka inh,Pol iota inh,Pol kappa inh-1,WRN helicase inh,Pol beta inh,Pol eta inh-1,Pol eta inh-2,others
C=CCOc1ccc(C(c2c(C(=O)O)[nH]c3ccccc23)c2c(C(=O)O)[nH]c3ccccc23)cc1,?,18µM,79µM,?,20µM,32µM,?,Pol kappa inh-2=?
O=C(Nc1ccccc1)OC[C@H](CN1CCCCC1)OC(=O)Nc1ccccc1,.,.,-[19.4 µM],.,.,.,.,
O/N=C(/CBr)c1ccc2ccccc2c1,.,-,-,.,.,.,.,
CCOC(=O)C1=C(COC(=O)c2ccc([N+](=O)[O-])s2)NC(=O)NC1C (stereo not drawn),-,50.1µM,?,-,.,39.8µM,?,
Cc1ccc(-c2cc(C(=O)N3CC(C)CC(C)C3)c3ccccc3n2)o1 (stereo not drawn),?,-,?,50µM,40µM,79µM,76,
CNc1nc(N/N=C/c2cc([N+](=O)[O-])ccc2F)nc(Nc2ccccc2)n1,-,-,-,-,.,-,.,
O=c1c(Cl)c(N2CCCCC2)cnn1-c1nc2ccccc2[nH]1,-,-,-,-,-,-,.,
C/C=C/C(=O)Nc1cccc(C2=NOC3(C2)C[C@H](C(N)=O)N(C(=O)/C=C/C)C3)c1 (stereo partly drawn),-,-,-,-,-,-,.,
Cc1nn(CC(=O)NC2C(=O)N3C(C(=O)O)=C(CSc4nnnn4C)CSC23)cc1Br (stereo not drawn),-,-,-,-[11.6 µM],32µM,?,76,
CCCOC(=O)c1cccc(NC(=O)c2c(-c3ccccc3Cl)noc2C)c1,.,-,-,.,-,-,.,
Oc1ccc(NCc2ccc(OCc3ccccc3Cl)cc2)cc1,.,18µM,?,.,-,-,?,
O=[N+]([O-])c1ccc(/C=N/Nc2nc(-c3ccccc3)c3cc(Br)ccc3n2)o1,-,-,-,-,-,?,.,
O=C(N/N=C/c1ccncc1)c1cccc(NC(=O)c2ccc(Cl)cc2)c1,-,?,-,-[11.6 µM],45µM,-,.,Pol kappa inh-2=?
Cc1nc(Nc2nc3ccccc3o2)nc2c1C(=O)CC(C)(C)C2,.,.,.,.,.,.,.,HEK293 viability=-
CC1(C)OC(C)(C)/C(=C/Nc2ccc(O)cc2)C1=O,-70,?,-,-,?,18µM,?,Pol kappa inh-2=?
O=C1c2ccccc2C(=O)N1c1nccs1,-,-,-,-,.,-,.,
Cc1c(C(=O)O)sc2nc3n(c(=O)c12)CCC3,?,11.2µM,?,-,17.8µM,7.94µM,60.1,
COc1cc(/C=C2/C(=N)N3C(c4ccccc4)=CSC3=NC2=O)ccc1OCC(=O)O,-52.4,-,-,-[11.6 µM],-,20µM,?,
COC(=O)c1ccc(N/N=C/c2cc([N+](=O)[O-])cc(OC)c2O)cc1,-,-,-,-,?,-,.,
Cc1c(NC(=O)C(C)OC(=O)c2ccc([N+](=O)[O-])s2)c(=O)n(-c2ccccc2)n1C (stereo not drawn),-,?,?,-[11.6 µM],10µM,50µM,?,
CC(=O)N1CCc2c(sc(NC(=O)C3COc4ccccc4O3)c2C(N)=O)C1 (stereo not drawn),-,-,-,-,-,22.4µM,47.8,
CCOC(=O)/C=C/c1ccc2c(c1)S(=O)(=O)N(C1CCCC1)[C@H]2CC(=O)OCC,.,-,-,.,.,.,.,
CCCCCC(O)C=CC1C(O)CC(O)C1CC=CCCCC(=O)O (stereo not drawn),-,.,.,-,.,-,.,
O=C(COC(=O)c1cnccn1)Nc1ncc(Cl)cc1Cl,?,?,-,?,.,22.4µM,?,
COc1cc(/C=C2\C(=N)N3N=C(S(C)(=O)=O)SC3=NC2=O)cc(OC)c1OCCOc1ccccc1C,?,?,-,?,?,25.1µM,?,Pol kappa inh-2=?
SMILES,PI5P4Ka inh,Pol iota inh,Pol kappa inh-1,WRN helicase inh,Pol beta inh,Pol eta inh-1,Pol eta inh-2,others
Cc1ccc(C(=O)O)cc1-n1c(C)cc(C=O)c1C,-,28.2µM,?,-,17.8µM,20µM,60.1,
COc1cc(/C=N/NC(=O)c2cc(-c3c(C)nn(-c4ccccc4)c3C)n[nH]2)ccc1O,-,3.2µM,?,?,?,20µM,54,
COc1cc(/C=C2\SC(=S)N(N3CCOCC3)C2=O)ccc1O,-,?,-,-,-,?,.,
Nc1nc2ccc(Cl)cc2cc1C(=O)NCCCN1CCOCC1,-,.,.,-,.,.,.,
O=c1nc2s/c(=C\c3ccc(-c4ccccc4[N+](=O)[O-])o3)c(=O)n2nc1-c1ccccc1,?,-,-,14µM,5µM,?,76,
CCN(CC)c1ccc(N)cc1,-,-,-,-,.,-,.,
Cc1nn(Cc2noc(C(=O)NC3CCC(C)CC3)n2)c(C)c1Br (stereo not drawn),-,-,-,-,-,-,.,
Nc1ccc(C(=O)OCc2ccncc2)cc1[N+](=O)[O-],-,-,-,-,-,-,.,
CN(C(=O)c1ccc2c(c1)C(=O)N(CCC1=CCCCC1)C2=O)C1CCCCC1,-,-,-,-,?,-,.,
COC(=O)c1oc2ccccc2c1NC(=O)/C=C/C(=O)O,-,-,-,-,-,-,.,GALK confirm=-;GALK redox cs=-;HEK293 viability=-
CC1CCN(S(=O)(=O)c2ccc3c(c2)C(Cl)(Cl)C(=O)N3)CC1,?,.,.,-[11.6 µM],.,32µM,?,
O=C(O)c1cccc(NC(=O)c2ccc3c(c2)C(=O)N(Cc2ccco2)C3=O)c1,-,50µM,?,-[11.6 µM],?,18µM,43,Pol kappa inh-2=67

# Screening data: PubChem BioAssay, National Center for Advancing Translational Sciences (NCATS)
